Records with an inconclusive call do not appear. Entries that show only a call come without a potency. Unmarked numbers belong to inactive results. Activity calls are given as the source filed them. Unless noted, calls follow the shape of the dose curve; as a rule, active = well fitted curve in the direction sought with a large enough effect in the repeat runs; inconclusive = weak or mixed curves; inactive = no such curve, though single readings can be large; an effect the other way counts as inactive or inconclusive.
What was measured:
[1] = qHTS assay to identify small molecule agonists of the vitamin D receptor (VDR) signaling pathway - cell viability counter screen (AID 743224); also: nearly all actives have a fitted effect of over 50% in size; also: potency is read from the fitted curve at half-maximal effect
How it was run: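 Viability is measured in the same wells as the VDR-bla reporter assay: after 16 h compound treatment and 2 h substrate loading, CellTiter-Glo is added and luminescence read 30 min later.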

[2] = qHTS assay to identify small molecule antagonists of the vitamin D receptor (VDR) signaling pathway - cell viability counter screen (AID 743225); also: nearly all actives have a fitted effect of over 50% in size
How it was run: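 Parallel cytotoxicity test: VDR-UAS-bla HEK 293T, 3 nM (final) 1-alpha,25-dihydroxyvitamin D3 with test compound, 16 h, 37C. Endpoint is CellTiter-Glo luminescence in the same wells.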

[3] = qHTS assay to identify small molecule agonists of the NFkB signaling pathway - cell viability counter screen (AID 1159515; calls by dose curve; also: series mostly up to about 61 µM; nearly all actives have a fitted effect of over 55% in size)
How it was run: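 Multiplexed viability readout: after the 5 hr compound exposure and 1.5 hr FRET substrate step, CellTiter-Glo reagent went into the same NFkB-bla ME-180 wells; ATP luminescence was measured after 30 min at room temperature.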

[4] = qHTS assay to identify small molecule agonists of the endoplasmic reticulum stress response signaling pathway (AID 1159516; active = well fitted activation curve with a large enough effect in the signal ratio in the repeat runs, not every such curve was filed as active; the % refers to the signal ratio; also: potency is read from the fitted curve at half-maximal effect)
How it was run: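 Tox21 10K library screened in quantitative HTS format on ESRE-bla HeLa cells, a beta-lactamase reporter under ER stress response element control; 5 hr treatment, FRET read.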

[5] = qHTS assay to identify small molecule agonists of the endoplasmic reticulum stress response signaling pathway - cell viability counter screen (AID 1159517; calls by dose curve; also: series mostly up to about 61 µM; nearly all actives have a fitted effect of over 50% in size)
How it was run: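 Counter-screen wells were identical to the reporter wells. Cells were plated at 1,500 per well and dosed for 5 hr, then read for luminescence 30 min after CellTiter-Glo addition.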

[6] = qHTS assay to identify small molecule antagonists of the retinoid-related orphan receptor gamma (ROR-gamma) signaling pathway - cell viability counter screen (AID 1159520); also: nearly all actives have a fitted effect of over 50% in size
How it was run: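 Tet-on ROR gamma CHO cells were given compounds for 2 hr, then doxycycline hyclate at 1 uM final, and incubated 16 hr at 37 C. Viability was measured as ATP content by CellTiter-Glo luminescence.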

[7] = target: Nuclear receptor ROR-gamma (Homo sapiens) (UniProt P51449); assay: qHTS assay to identify small molecule antagonists of the retinoid-related orphan receptor gamma (ROR-gamma) signaling pathway (AID 1159521; also: nearly all actives have a fitted effect of over 50% in size; also: potency is read from the fitted curve at half-maximal effect)
How it was run: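 Decreased RORE-driven luciferase luminescence indicates antagonism. Tet-on RORγ CHO cells received compound, then 1 uM final doxycycline 2 h later; signal read after 16 h incubation.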

[8] = qHTS assay to identify small molecule agonists of the AP-1 signaling pathway - cell viability counter screen (AID 1159525; calls by dose curve; also: nearly all actives have a fitted effect of over 55% in size)
How it was run: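 AP-1-bla ME-180 cells in Opti-MEM with 0.5% dialyzed FBS, compound exposure 5 h at 37 C in 15-point titration. Viability read in the same wells as ATP content by CellTiter-Glo luminescence, normalised to tetra-n-octylammonium bromide and DMSO controls.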

[9] = qHTS assay to identify small molecule agonists of the RXR signaling pathway - cell viability counter screen (AID 1159529); also: nearly all actives have a fitted effect of over 50% in size; also: potency is read from the fitted curve at half-maximal effect
How it was run: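 In this parallel viability measure, GeneBLAzer RXR-alpha HEK 293T cells (2% charcoal-stripped FBS) were given a 5 hr preincubation, treated with compounds 16 hr at 37 C, and read by CellTiter-Glo luminescence.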

[10] = qHTS assay to identify small molecule antagonists of the retinoid acid receptor (RAR) signaling pathway - cell viability counter screen (AID 1159551); also: nearly all actives have a fitted effect of over 35% in size
How it was run: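 Cytotoxicity counter screen in C3RL4 cells: 6 h compound exposure with 1 uM retinol (final), viability from cellular ATP by luminescence.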

[11] = qHTS assay to identify small molecule agonists of the retinoic acid receptor (RAR) signaling pathway (AID 1159553); also: potency is read from the fitted curve at half-maximal effect
How it was run: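 Agonist activity was scored in C3RL4 cells bearing a retinoic acid response element luciferase construct. Cells were treated with compounds for 6 hr at 37 C, and luciferase signal was measured as luminescence.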

[12] = qHTS assay to identify small molecule agonists of the AP-1 signaling pathway (AID 1159526; calls by dose curve)
[13] = qHTS assay to identify small molecule antagonists of the retinoic acid receptor (RAR) signaling pathway (AID 1159552; also: nearly all actives have a fitted effect of over 50% in size)
How it was run: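 C3RL4 RARE-luc cells, overnight plating; retinol 1 uM final added right after compound; 6 hr 37 C; luciferase read at 30 min RT.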

[14] = target: Retinoic acid receptor RXR-alpha (Homo sapiens) (UniProt P19793); assay: qHTS assay to identify small molecule agonists of the RXR signaling pathway (AID 1159527; calls by dose curve; also: nearly all actives have a fitted effect of over 35% in size)
How it was run: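 16 hr incubation of compound-treated RXR-alpha-UAS-bla HEK 293T cells (2% charcoal-stripped FBS, 37 C) preceded a 2 hr room-temperature LiveBLAzer FRET substrate step and blue/green fluorescence measurement.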

Retinoic acid receptor RXR-alpha (Homo sapiens), sequence (P19793 whole entry, looked up): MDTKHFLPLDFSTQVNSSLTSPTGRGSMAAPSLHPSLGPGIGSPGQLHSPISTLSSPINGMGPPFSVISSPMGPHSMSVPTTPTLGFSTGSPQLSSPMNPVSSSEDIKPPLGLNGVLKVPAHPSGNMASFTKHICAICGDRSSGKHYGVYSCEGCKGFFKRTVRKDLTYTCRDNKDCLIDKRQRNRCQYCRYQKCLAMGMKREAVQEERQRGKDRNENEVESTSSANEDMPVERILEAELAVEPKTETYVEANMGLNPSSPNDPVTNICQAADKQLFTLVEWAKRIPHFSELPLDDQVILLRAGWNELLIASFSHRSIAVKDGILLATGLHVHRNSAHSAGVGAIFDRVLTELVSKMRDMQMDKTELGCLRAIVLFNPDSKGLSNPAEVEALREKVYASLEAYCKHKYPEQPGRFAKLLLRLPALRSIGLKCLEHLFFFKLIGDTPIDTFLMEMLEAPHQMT

Row | SMILES | Potency [1] | Potency [2] | Potency [3] | Potency [4] | Potency [5] | Potency [6] | Potency [7] | Potency [8] | Potency [9] | Potency [10] | Potency [11] | Potency [12] | Potency [13] | Potency [14]
1 | Nc1ccc(Cl)cc1C(=O)c1ccccc1F | inactive | inactive | inactive | inactive | inactive | inactive | inactive | inactive | inactive | inactive | inactive |  |  | 
2 | O=C(O)[C@H](O)[C@@H](O)C(=O)O | inactive | inactive | inactive | inactive | inactive | inactive | inactive |  | inactive | inactive |  | inactive |  | 
3 | CSSC | inactive | inactive | inactive | inactive | inactive | inactive | inactive | inactive | inactive | inactive |  |  | inactive | 
4 | CC[C@]1(O)CC[C@H]2[C@@H]3CCC4=CCCC[C@@H]4[C@H]3CC[C@@]21C | inactive | inactive | inactive | inactive | inactive | inactive | inactive | inactive | inactive | inactive |  |  |  | 
5 | c1ccc(Nc2ccc(Nc3ccccc3)cc2)cc1 |  | inactive | inactive | inactive | inactive | inactive | inactive |  |  | inactive | 5.43 µM (active) |  | inactive | 
6 | CC1=C2C[C@H]3[C@@H](CC=C4C[C@@H](O)CC[C@@]43C)[C@@H]2CC[C@]12O[C@@H]1C[C@H](C)CN[C@H]1[C@H]2C |  | inactive | inactive | inactive | inactive | inactive | 8.41 µM (active) |  |  | inactive | inactive |  | inactive | 
7 | O=[N+]([O-])c1ccccc1-c1ccccc1 | inactive | inactive | inactive | inactive | inactive | inactive | inactive | inactive | inactive | inactive |  |  | inactive | inactive
8 | CC(C)C(Br)C(=O)NC(N)=O (configuration not stated) | inactive | inactive | inactive | inactive | inactive | inactive | inactive |  | inactive |  |  | inactive |  | 
9 | CC(C)Br | inactive | inactive | inactive | inactive | inactive | inactive | inactive | inactive | inactive |  | inactive |  | inactive | 
10 | O=S(=O)(O)F | inactive | inactive | inactive | inactive | inactive | inactive |  | inactive | inactive | inactive | inactive | inactive | inactive | inactive
11 | CC(C)NCC(O)c1ccccc1Cl (configuration not stated) | inactive | inactive | inactive | inactive | inactive | inactive |  | inactive | inactive | inactive | inactive | inactive | inactive | inactive
12 | O=P(Cl)(Cl)Cl | inactive | inactive | inactive | inactive | inactive | inactive |  | inactive | inactive | inactive |  | inactive | inactive | inactive
13 | O=c1c2ccccc2c(=O)c2c1cc(Cl)c1[nH]c3c([nH]c12)c(Cl)cc1c(=O)c2ccccc2c(=O)c13 |  |  | inactive | inactive | inactive | inactive | inactive | inactive | inactive | inactive |  |  |  | inactive
14 | Clc1ccc(C2(Cn3cncn3)OCCO2)c(Cl)c1 | inactive | inactive | inactive | inactive | inactive | inactive | inactive | inactive | inactive | inactive |  | inactive |  | 
15 | [C-]1=CC=CC1.[Cl][Zr+2][Cl].c1cc[cH-]c1 | inactive | inactive | inactive | inactive | inactive | inactive | inactive | inactive | inactive | inactive |  | inactive |  | 
16 | O=C(Nc1ccc(F)cc1F)c1cccnc1Oc1cccc(C(F)(F)F)c1 | inactive | inactive | inactive | inactive | inactive | inactive | inactive | inactive | inactive | inactive | inactive |  | inactive | inactive
17 | CC(C)N(C(=O)SC/C(Cl)=C/Cl)C(C)C | inactive | inactive | inactive | inactive | inactive | inactive | inactive |  | inactive | inactive | inactive |  |  | inactive
18 | [O-][Cl+3]([O-])([O-])O |  |  | inactive | inactive | inactive | inactive |  | inactive | inactive | inactive |  | inactive |  | inactive
19 | CNN | inactive | inactive | inactive | inactive | inactive | inactive |  | inactive | inactive | inactive |  | inactive |  | inactive
20 | CC(C)(C)c1ccc(OP(=O)(Oc2ccccc2)Oc2ccccc2)cc1 | inactive |  | inactive | inactive | inactive | inactive |  |  |  | inactive |  | inactive |  | 
21 | Oc1ccc2[nH]cc(CCCCN3CC=C(c4ccccc4)CC3)c2c1 | inactive | inactive | inactive | 4.25 µM (active) | inactive | inactive |  |  | inactive | inactive |  |  | inactive | inactive
22 | C[C@]12CC[C@H]3[C@@H](CCC4=CC(=O)CC[C@@H]43)[C@@H]1CC[C@@H]2OC(=O)CCc1ccco1 | 21.1 µM (active) |  | inactive | inactive | inactive | inactive |  | inactive | 23.9 µM (active) | inactive | inactive |  | inactive | 
